Test results from paper PMC5700166.
Substitutions are numbered along the chain they refer to.

Tests used:
Experiment in all cases: protein-binding microarray (PBM); PBM: ~300 nM protein, 6 mM HEPES pH 7.8, 80 mM KCl, 0.5 mM EDTA, 0.5 mM EGTA, 6% glycerol, 35 ng/ul poly-dIdC, 1% milk, 1 h, room temperature; Ap Aiptasia and Nv Nematostella (sea anemones) / Co Capsaspora / Aq Amphimedon (sponge) / Dm Drosophila / Hu human; RHD is the Rel homology domain; high values mean tight binding
Settings in all cases: dsDNA, one strand shown
GST-Ap-NF-kB RHD = biological target: T1, GST-Ap-NF-kB RHD (Exaiptasia pallida (Aiptasia), UniProt A0A913YAJ5 2-422)
T1 sequence: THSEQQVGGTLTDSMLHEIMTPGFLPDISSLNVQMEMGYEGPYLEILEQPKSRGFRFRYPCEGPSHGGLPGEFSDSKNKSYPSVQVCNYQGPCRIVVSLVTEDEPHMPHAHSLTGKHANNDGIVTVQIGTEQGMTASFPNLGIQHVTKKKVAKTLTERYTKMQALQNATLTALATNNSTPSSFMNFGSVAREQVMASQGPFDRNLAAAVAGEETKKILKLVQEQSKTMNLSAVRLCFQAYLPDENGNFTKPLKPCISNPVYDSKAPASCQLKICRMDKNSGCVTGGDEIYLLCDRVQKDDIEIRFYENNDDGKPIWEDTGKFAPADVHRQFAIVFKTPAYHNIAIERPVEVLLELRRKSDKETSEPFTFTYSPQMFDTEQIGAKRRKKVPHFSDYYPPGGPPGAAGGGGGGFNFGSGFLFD

[1] = biological target: T2, GST-Nv-NF-kB (Cys allele) (Nematostella vectensis, UniProt E5G601 2-411)
T2 sequence: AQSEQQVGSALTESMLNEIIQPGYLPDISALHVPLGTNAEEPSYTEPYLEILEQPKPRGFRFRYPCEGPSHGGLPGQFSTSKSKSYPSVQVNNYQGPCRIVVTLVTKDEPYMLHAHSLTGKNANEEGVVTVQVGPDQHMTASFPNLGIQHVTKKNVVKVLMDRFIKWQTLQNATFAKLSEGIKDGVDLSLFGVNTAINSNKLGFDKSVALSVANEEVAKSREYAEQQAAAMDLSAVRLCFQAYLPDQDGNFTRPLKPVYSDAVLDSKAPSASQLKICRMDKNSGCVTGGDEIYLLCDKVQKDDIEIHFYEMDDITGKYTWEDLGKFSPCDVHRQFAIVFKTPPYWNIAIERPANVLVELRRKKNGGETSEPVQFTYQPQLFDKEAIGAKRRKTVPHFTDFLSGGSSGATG

GST-Aq-NF-kB = biological target: T3, GST-Aq-NF-kB (Amphimedon queenslandica, UniProt A9Y5G7 2-389)
T3 sequence: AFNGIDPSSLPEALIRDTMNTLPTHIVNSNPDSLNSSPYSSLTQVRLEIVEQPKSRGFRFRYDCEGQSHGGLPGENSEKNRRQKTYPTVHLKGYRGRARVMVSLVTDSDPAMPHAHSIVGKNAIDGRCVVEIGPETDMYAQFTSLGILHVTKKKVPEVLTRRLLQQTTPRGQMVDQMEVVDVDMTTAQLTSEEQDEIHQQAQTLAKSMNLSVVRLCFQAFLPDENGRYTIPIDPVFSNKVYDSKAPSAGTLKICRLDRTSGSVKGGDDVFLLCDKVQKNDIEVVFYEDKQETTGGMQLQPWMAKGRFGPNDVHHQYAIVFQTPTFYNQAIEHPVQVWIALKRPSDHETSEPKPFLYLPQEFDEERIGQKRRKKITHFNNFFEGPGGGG

GST-Dm-Relish = biological target: T4, GST-Dm-Relish (Drosophila melanogaster, UniProt Q94527 99-473)
T4 sequence: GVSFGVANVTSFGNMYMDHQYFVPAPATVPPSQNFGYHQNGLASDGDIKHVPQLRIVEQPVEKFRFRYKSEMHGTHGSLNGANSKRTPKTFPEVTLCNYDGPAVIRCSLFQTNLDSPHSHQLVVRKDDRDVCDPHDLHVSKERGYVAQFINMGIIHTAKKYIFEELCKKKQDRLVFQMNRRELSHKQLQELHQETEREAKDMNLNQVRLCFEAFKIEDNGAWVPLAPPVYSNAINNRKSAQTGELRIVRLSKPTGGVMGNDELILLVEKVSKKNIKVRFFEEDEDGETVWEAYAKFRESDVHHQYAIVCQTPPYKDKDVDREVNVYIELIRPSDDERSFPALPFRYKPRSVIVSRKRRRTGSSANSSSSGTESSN

GST-Hu-p50 = GST-Hu-p50 (Homo sapiens, UniProt P19838 7-356)
GST-Hu-p50, sequence (P19838 7-356): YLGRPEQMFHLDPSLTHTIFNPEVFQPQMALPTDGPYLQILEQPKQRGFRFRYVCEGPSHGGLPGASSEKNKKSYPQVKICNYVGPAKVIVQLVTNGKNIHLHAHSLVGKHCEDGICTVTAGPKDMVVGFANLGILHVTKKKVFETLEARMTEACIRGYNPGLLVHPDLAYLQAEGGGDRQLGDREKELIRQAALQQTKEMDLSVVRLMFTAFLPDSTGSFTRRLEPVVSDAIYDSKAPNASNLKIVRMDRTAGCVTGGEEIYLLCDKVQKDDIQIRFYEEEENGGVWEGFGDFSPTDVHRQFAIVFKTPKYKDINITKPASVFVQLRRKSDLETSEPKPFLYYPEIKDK

[2] = biological target: T5, GST-Nv-NF-kB (Ser allele) (Nematostella vectensis, UniProt A7UNT2 2-411)
T5 sequence: T2 sequence with Q21R, C66S, S207N, E215Q, V217A, E225K, A268E, D399E

Sequence | binding signal (GST-Ap-NF-kB RHD) [z-score] | binding signal [1] [z-score] | binding signal (GST-Aq-NF-kB) [z-score] | binding signal (GST-Dm-Relish) [z-score] | binding signal (GST-Hu-p50) [z-score] | binding signal [2] [z-score]
CCGATTAACATCAGTCCCTAAGCTGATGTTAATCGGGTCTTGATTCGCTTGACGCTGCTG | 1.75 | 3.07 | 4.16 | – | – | –
CCGATTAACATCAGGAAAATTCCTGATGTTAATCGGGTCTTGATTCGCTTGACGCTGCTG | – | – | 2.45 | 1.52 | 1.61 | –
CCGATTAACATCAGGACCGTCCCTGATGTTAATCGGGTCTTGATTCGCTTGACGCTGCTG | 4.25 | 3.73 | 6.42 | – | – | –
CCGATTAACATCAGTTGTCCCGCTGATGTTAATCGGGTCTTGATTCGCTTGACGCTGCTG | 1.69 | 1.89 | 1.16 | – | – | –
CCGATTAACATCAAGAAAATTCCTGATGTTAATCGGGTCTTGATTCGCTTGACGCTGCTG | – | – | 1.97 | 1.53 | 1.07 | –
CCGATTAACATCAGGACACTCCCTGATGTTAATCGGGTCTTGATTCGCTTGACGCTGCTG | 1.81 | 2.51 | 5.35 | – | – | –
CCGATTAACATCAAGCCTGTCCCTGATGTTAATCGGGTCTTGATTCGCTTGACGCTGCTG | 2.01 | 1.27 | 1.77 | – | – | –
CCGATTAACATCAGGCACTTCCCTGATGTTAATCGGGTCTTGATTCGCTTGACGCTGCTG | 1.15 | 1.51 | 3.6 | – | – | –
CCGATTAACATCAGGAAATTTACTGATGTTAATCGGGTCTTGATTCGCTTGACGCTGCTG | – | – | 1.54 | 1.36 | 1.51 | –
CCGATTAACATCAACGGGTCCCTTGATGTTAATCGGGTCTTGATTCGCTTGACGCTGCTG | 2.6 | 1.84 | 2.73 | – | – | –
CCGATTAACATCAGAAAAATTCCTGATGTTAATCGGGTCTTGATTCGCTTGACGCTGCTG | – | – | 2.21 | 2.97 | 1.71 | –
CCGATTAACATCAGTCCCGCACTTGATGTTAATCGGGTCTTGATTCGCTTGACGCTGCTG | 1.61 | 1.95 | 2.85 | – | – | –
CCGATTAACATCAAGGTTTTTCCTGATGTTAATCGGGTCTTGATTCGCTTGACGCTGCTG | – | – | 2.97 | 3.17 | 1.61 | 1.62
CCGATTAACATCAGGAACCTCCCTGATGTTAATCGGGTCTTGATTCGCTTGACGCTGCTG | 1.92 | 2.34 | 4.17 | – | – | –
CCGATTAACATCACAAAAAATCCTGATGTTAATCGGGTCTTGATTCGCTTGACGCTGCTG | – | – | 1.44 | 1.98 | 1.98 | –
CCGATTAACATCAGGACTTGCCCTGATGTTAATCGGGTCTTGATTCGCTTGACGCTGCTG | 1.21 | 1.11 | 4.8 | – | – | –
CCGATTAACATCAGGAGCTTCCCTGATGTTAATCGGGTCTTGATTCGCTTGACGCTGCTG | 1.1 | 1.03 | 3.47 | – | – | –
CCGATTAACATCATAGTCCCATGTGATGTTAATCGGGTCTTGATTCGCTTGACGCTGCTG | 2.47 | 2.41 | 2.36 | – | – | –
CCGATTAACATCAGGAATAACCATGATGTTAATCGGGTCTTGATTCGCTTGACGCTGCTG | – | – | 1.32 | 1.8 | 2.29 | –
CCGATTAACATCAGGAATTTTTATGATGTTAATCGGGTCTTGATTCGCTTGACGCTGCTG | – | – | 1.99 | 1.94 | 1.39 | –
CCGATTAACATCAGGAATTGCCCTGATGTTAATCGGGTCTTGATTCGCTTGACGCTGCTG | 1.16 | 2.2 | 4.94 | – | – | –
CCGATTAACATCAGGCATGCCCCTGATGTTAATCGGGTCTTGATTCGCTTGACGCTGCTG | 2.6 | 1.59 | 4.39 | – | – | –
